For 24 compounds, growth results are on record in PubChem BioAssay (NCI).

Among the test systems are BT-549 breast; SW-620 colon; MCF7 breast; HCT-116 colon; HCC-2998 colon; KM12 colon; MDA-MB-435 melanoma.
Common to all, as to experiment: NCI-60 one-dose screen, 48 h (100 = growth as untreated, 0 = no growth, -100 = all killed)
Details in all cases: 10 µM unless noted

The panel holds about 83,000 compounds, 20% with a hit somewhere; the sample as a whole holds those more often.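 Compound tested at a single concentration for 48 hours in 96-well plates; a percent growth value below 10 was scored as active.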 Unmarked numbers belong to inactive results. The source made the active and inactive calls.

Turning to `O=[N+]([O-])c1ccc(N=Nc2c(O)c(N=Nc3cc([N+](=O)[O-])cc([N+](=O)[O-])c3O)cc(N=Nc3cc(S(=O)(=O)O)cc4cc(S(=O)(=O)O)cc(O)c34)c2O)cc1`, the growth in the assay with BT-549 breast is 104%; with SW-620 colon, 108%; in the assay with MCF7 breast it was 99.6%; with HCT-116 colon, 80.9%; in the assay on HCC-2998 colon, 104%; in the assay on KM12 colon, 103%.

As for `N#Cc1ccc(N2Cc3cc(Cl)ccc3OC3=C2C(=O)N(Cc2ccc(F)cc2)C3=O)cc1`, the growth was -63.3% (active) with BT-549 breast; -81% (active) in the assay on SW-620 colon; -19.5% (active) with MCF7 breast; -90.4% (active) with HCT-116 colon; 42.2% in the assay on HCC-2998 colon; 52.6% with KM12 colon.

On to `COC(=O)/C=C1\SC(=Nc2ccc(C(F)(F)F)cc2)N(CCc2c[nH]c3ccccc23)C1=O`, for which the growth in the assay with BT-549 breast was -21.8% (active); with SW-620 colon, -76.1% (active); with MCF7 breast, -7.91% (active); in the assay with HCT-116 colon, -63.4% (active); in the assay on HCC-2998 colon it was -90.6% (active); with KM12 colon, -62.8% (active).

Take `O=C(C[n+]1cccc2cc(Cl)ccc21)c1ccc2c(c1)CCCC2`: the growth in the assay on BT-549 breast is 22.2%; in the assay with SW-620 colon it was 35.6%; in the assay with MCF7 breast, 4.57% (active); in the assay on HCT-116 colon it was 7.99% (active); in the assay with HCC-2998 colon it was 27.7%; in the assay on KM12 colon, 14.7%.

`N#Cc1c(-c2ccc(F)cc2)nc(N/N=C/c2c[nH]c3ccccc23)nc1N1CCOCC1`: the growth with BT-549 breast is 75.5%; in the assay with SW-620 colon, 7.62% (active); in the assay with MCF7 breast it was 51.5%; in the assay on HCT-116 colon, 44.3%; with HCC-2998 colon it was 59%; in the assay with KM12 colon it was 40%.

For `C=C(C)[C@@H]1CC[C@]2(C(=O)NCCCO)CC[C@]3(C)[C@H](CC[C@@H]4[C@@]5(C)CCCNC(C)(C)[C@@H]5CC[C@]43C)[C@@H]12`, the growth is 78.5% with BT-549 breast; 41.5% with MCF7 breast; 53.7% with HCT-116 colon; 74.3% in the assay on HCC-2998 colon; 84.5% in the assay with KM12 colon.

Consider `Cc1nc(C)c(C)nc1C`, for which the growth in the assay with BT-549 breast is 110%; with MCF7 breast, 101%; in the assay on HCT-116 colon, 98.4%; in the assay with HCC-2998 colon, 95.6%; in the assay with KM12 colon it was 105%.

For `O=C(Nc1nc(-c2ccccc2)cs1)c1cc(-c2ccc(Br)cc2)nc2ccccc12`, the growth in the assay on MDA-MB-435 melanoma is 77.2%; in the assay on SW-620 colon, 51.6%; with MCF7 breast, 37.6%; in the assay on HCT-116 colon, 27.5%; in the assay on HCC-2998 colon, 87.7%.

Consider `N#Cc1ccc(N2Cc3cc(Cl)ccc3OC3=C2C(=O)N(Cc2ccccc2)C3=O)cc1`, for which the growth is -50.5% (active) in the assay with BT-549 breast; -75.8% (active) in the assay with SW-620 colon; -82.7% (active) in the assay on HCT-116 colon; 40.4% with HCC-2998 colon; 61.4% with KM12 colon.

Take `Cc1c(Cl)cccc1NC(=O)c1sc2nc3c(cc2c1N)CN(Cc1ccccc1)CC3`: the growth with BT-549 breast was 61.9%; in the assay with SW-620 colon, 16.8%; in the assay on MCF7 breast, 16.1%; in the assay on HCT-116 colon, 39.3%; in the assay on HCC-2998 colon it was 82.9%; with KM12 colon, 30.8%.

For the compound `Cc1nc2sc(C(=O)Nc3cccc4ccccc34)c(N)c2cc1C(C)O` (centres undefined), the growth was 26.2% in the assay on BT-549 breast; 30.5% with SW-620 colon; 17.8% in the assay on MCF7 breast; 8.51% (active) in the assay on HCT-116 colon; 15.7% with HCC-2998 colon; 18.2% in the assay with KM12 colon.

For the compound `CCOC(=O)c1c(C)nc2c(c1N)/C(=C/c1cccs1)C(=O)N2Cc1ccccc1`, the growth with BT-549 breast is 73.6%; in the assay on SW-620 colon it was 58%; in the assay with MCF7 breast it was 8.22% (active); with HCT-116 colon, 34.9%; with HCC-2998 colon it was 96%; in the assay on KM12 colon, 40.5%.

Turning to `S=C(Nc1ccccc1)c1ccccn1`, the growth is 90.5% in the assay on BT-549 breast; 89.6% with SW-620 colon; 77.5% in the assay on MCF7 breast; 92.5% with HCT-116 colon; 98.7% in the assay with HCC-2998 colon; 99.8% with KM12 colon.

For the compound `N#CC1(C#N)C2=C(CCCC2)NC(c2c(F)cccc2Cl)C1(C#N)C#N` (centres undefined), the growth in the assay on BT-549 breast is 60.4%; in the assay on SW-620 colon it was 48.8%; in the assay with MCF7 breast it was 21.1%; in the assay with HCT-116 colon, 52.7%; in the assay on HCC-2998 colon it was 97.6%; in the assay with KM12 colon, 73.3%.

On to `Nc1c(C(=O)Nc2cccc3ccccc23)sc2nc3c(cc12)CCCCCC3`, for which the growth is 32% in the assay with BT-549 breast; 22.4% with SW-620 colon; 20.6% in the assay on MCF7 breast; 7.05% (active) in the assay with HCT-116 colon; 43.3% with HCC-2998 colon; 21.9% in the assay with KM12 colon.

For `OCCNc1nc(NCCO)nc(Nc2ccc(C3=NN(c4ccc(Cl)cc4)C(c4ccc(Cl)cc4)C3)cc2)n1` (centres undefined), the growth is 77.1% in the assay on BT-549 breast; 71.1% in the assay on SW-620 colon; 20.4% in the assay with MCF7 breast; 48.6% in the assay with HCT-116 colon; 56.8% with HCC-2998 colon; 49.8% with KM12 colon.

Regarding `COc1ccc(C2C(c3ccccc3)C(=O)N2c2cc(OC)c(OC)c(OC)c2)cc1I` (centres undefined), the growth in the assay on BT-549 breast is 12%; in the assay on SW-620 colon, 23.7%; in the assay with MCF7 breast, 8.53% (active); in the assay on HCT-116 colon, 3.14% (active); in the assay on HCC-2998 colon it was 31.8%; in the assay on KM12 colon, 15.3%.

Turning to `CC(=O)Oc1ccc(O)cc1`, the growth with BT-549 breast is 92.7%; with SW-620 colon, 115%; with MCF7 breast, 88%; in the assay with HCT-116 colon it was 95.3%; in the assay with HCC-2998 colon it was 123%; with KM12 colon, 103%.

With `COc1cc(/C=C/C(=O)c2cccs2)ccc1OCc1ccc(Cl)nc1`, the growth in the assay with BT-549 breast was 91.4%; in the assay with SW-620 colon it was 58.2%; in the assay on MCF7 breast it was 9.24% (active); in the assay with HCT-116 colon it was 75.1%; in the assay on HCC-2998 colon it was 99.8%; with KM12 colon, 28.5%.

For `Cc1nccc2c3ccc(OCc4cn(-c5ccc(Cl)cc5)nn4)cc3n(CC(C)C)c12`, the growth in the assay on MDA-MB-435 melanoma is 30.6%; in the assay with SW-620 colon, 24.4%; in the assay with MCF7 breast, 13%; in the assay on HCT-116 colon, 10.8%; in the assay on HCC-2998 colon, 31.2%; with KM12 colon, 19.3%.

As to `CC1CCN(CCCCCOc2ccc3oc4ccccc4c(=O)c3c2)CC1`, the growth is 79.9% with MDA-MB-435 melanoma; 81.7% in the assay on SW-620 colon; 68.3% in the assay with MCF7 breast; 52.7% in the assay with HCT-116 colon; 79.5% in the assay with HCC-2998 colon; 69.9% in the assay on KM12 colon.

For the compound `O=S(=O)(O)c1ccc(N=NSc2ccc3ccccc3c2)cc1`, the growth with MDA-MB-435 melanoma was 99.9%; in the assay with SW-620 colon it was 96.5%; with MCF7 breast, 98.9%; in the assay on HCT-116 colon, 85.8%; with HCC-2998 colon it was 97.2%; with KM12 colon it was 98.6%.

In the case of `C=C1C(=O)O[C@H]2[C@H]1CC/C(COC(=O)c1c[nH]c3ccccc13)=C\CC[C@@]1(C)O[C@@H]21`, the growth is -82.9% (active) in the assay with MDA-MB-435 melanoma; -61.4% (active) in the assay with SW-620 colon; -52.7% (active) with MCF7 breast; -86.1% (active) with HCT-116 colon; -80.9% (active) in the assay with HCC-2998 colon; -47.4% (active) with KM12 colon.

In the case of `COc1cc(NCC(=O)Nc2cc(Nc3cccc(C(F)(F)F)c3)ncn2)c(Cl)c(OC)c1Cl`, the growth in the assay on MDA-MB-435 melanoma is 102%; in the assay with MCF7 breast, 85.8%; with HCT-116 colon, 87.4%; in the assay with HCC-2998 colon, 103%; with KM12 colon it was 92.3%.
